# Screening results (PubChem BioAssay)
# Compounds with a hit are over-represented: about 2.3% of the library has one in this group of screens.
# Fam108B counter: blocks mouse Fam108B hydrolase in RBBP9 counter-screen; inhibition, % at 9.51 µM; 300,000 compounds, 0.33% hits; recombinant Fam108B, FP-Rh probe fluorescence polarization;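 active = inhibition above the screen mean inhibition plus 3 SD, computed separately per campaign, cut at about 18% in these data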;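 also: inhibitors lower polarization as less probe binds the enzyme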
# pPAFAH FP inh: inhibitors of human plasma PAF acetylhydrolase (pPAFAH); recombinant pPAFAH, FP-rhodamine probe fluorescence polarization; Q13093; inhibition, % at 3.39 µM; AID 463082; 330,000 compounds, 1.5% hits;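 active = inhibition above the mean inhibition across the screen plus 3 SD, cut at about 25% in these data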;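 also: inhibitors block binding of the rhodamine activity-based probe so polarization drops; 0% = enzyme with DMSO and 100% = wells lacking pPAFAH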
# PAD4 FP inh: PAD4 (human) enzyme inhibition; Q9UM07; recombinant PAD4, RCA probe fluorescence polarization; inhibition, % at 6.36 µM; 330,000 compounds, 0.41% hits;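 active = percent inhibition above a cutoff equal to the mean of all tested compounds plus 3 SD, cut at about 15% in these data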;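 also: 0% = PAD4 with RCA probe and DMSO and 100% = probe without PAD4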
# PME-1 inh: blocks human protein phosphatase methylesterase 1. Q9Y570. recombinant PME-1, FP-Rh probe fluorescence polarization. inhibition, % at 5.9 µM. 320,000 compounds, 0.53% hits;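 active = inhibition above the campaign mean of all compounds plus 3 SD, cut at about 26% in these data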;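 also: competitive labeling of PME-1 active site by serine hydrolase directed probe; 0% = PME-1 with DMSO and 100% = wells lacking PME-1 enzyme; inhibitors block probe labeling so polarization falls and inhibition rises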
# Target sequence (Q9Y570 whole entry, looked up): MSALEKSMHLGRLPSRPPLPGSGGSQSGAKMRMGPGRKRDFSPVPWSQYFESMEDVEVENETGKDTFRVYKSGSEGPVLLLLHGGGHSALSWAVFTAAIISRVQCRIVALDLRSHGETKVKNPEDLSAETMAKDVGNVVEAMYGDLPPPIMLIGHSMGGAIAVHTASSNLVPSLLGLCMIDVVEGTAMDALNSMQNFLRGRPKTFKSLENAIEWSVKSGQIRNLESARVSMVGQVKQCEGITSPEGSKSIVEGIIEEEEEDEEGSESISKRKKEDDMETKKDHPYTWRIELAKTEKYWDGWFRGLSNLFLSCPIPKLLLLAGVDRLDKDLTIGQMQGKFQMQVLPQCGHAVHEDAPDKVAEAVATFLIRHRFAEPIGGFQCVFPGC
# GSTO1 counter: GSTO1 inhibition, counter-screen for RBBP9 inhibitors | P78417 | recombinant GSTO1, activity-based probe fluorescence polarization | inhibition, % at 5.96 µM | 300,000 compounds, 1.1% hits;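 active = inhibition above the campaign mean inhibition plus 3 SD, cut at about 35% in these data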;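 also: 0% = GSTO1-1 with DMSO and 100% = wells lacking GSTO1-1 enzyme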
# Target sequence (P78417 whole entry, looked up): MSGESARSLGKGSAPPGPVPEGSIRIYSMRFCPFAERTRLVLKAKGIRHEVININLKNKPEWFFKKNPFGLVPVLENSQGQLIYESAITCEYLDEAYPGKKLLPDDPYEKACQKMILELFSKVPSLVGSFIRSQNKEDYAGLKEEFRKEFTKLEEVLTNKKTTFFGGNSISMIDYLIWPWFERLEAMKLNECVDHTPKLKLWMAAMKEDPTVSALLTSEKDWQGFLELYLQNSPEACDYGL
# GSTO1 inh conf: GSTO1 (human) inhibition, confirmation. AID 2176. inhibition, % at 5.96 µM. shares compounds with GSTO1 counter. 2,400 compounds, 54% hits. recombinant GSTO1, probe fluorescence polarization;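 active = inhibition above the primary screen's cutoff, its mean inhibition plus 3 SD, cut at about 35% in these data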;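 also: loss of polarization as inhibitors block binding of rhodamine sulfonate ester activity probe; 0% = GSTO1 with DMSO and 100% = wells lacking GSTO1 enzyme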
# GSTO1 ABPP inh: inhibitors of recombinant human GSTO1 | inhibition, % at 1 µM | shares compounds with GSTO1 counter | 130 compounds, 30% hits | AID 463110 | gel ABPP SE-Rh probe fluorescence;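 active = inhibition of the enzyme GSTO1 above about 75%, limit read from the data; inactive = inhibition below that limit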
# * marks the source's active call; other numbers are inactive results; nt = no result shown.
SMILES,Fam108B counter,pPAFAH FP inh,PAD4 FP inh,PME-1 inh,GSTO1 counter,GSTO1 inh conf,others
COc1cc(OC)c([N+](=O)[O-])cc1/C=N/NC(=O)c1ccncc1,2,2,-8,1,49*,18,
Cc1ccc2nc(N3CCC(C(=O)O)CC3)nc(-c3ccccc3)c2c1,1,7,-3,-6,54*,58*,
COc1ccc(C(=O)CSc2nnc(Cc3ccccc3)o2)cc1,3,-6,0,-1,38*,28,
COC(=O)C(OC(=O)c1ccccc1)C(C)Br (stereo unspecified),nt,-2,4,6,nt,nt,
CC(C)C(C)NC(=O)CSc1nnc(-c2c[nH]c3ccccc23)o1 (stereo unspecified),-1,7,-5,1,4,nt,
O=C1CSc2ccc(S(=O)(=O)CCC(=O)NC3CCCCC3)cc2N1,0,5,-8,5,53*,4,
O=C(c1cccs1)[C@@H]1[C@@H]2C(=O)N(Cc3ccc4c(c3)OCO4)C(=O)[C@@H]2C2c3ccccc3C=CN21 (stereo partly specified),-6,13,1,0,38*,8,
COc1ccc(NC(=O)CNc2ccccc2C(C)=O)cc1S(=O)(=O)N1CCOCC1,nt,1,-6,nt,nt,nt,
O=C(NC1CCCCC1)C(c1cccnc1)N(C(=O)CCl)c1ccc(F)cc1 (stereo unspecified),-2,2,3,2,95*,97*,GSTO1 ABPP inh=82*
CCN(CC(=O)NCc1ccc(Cl)cc1)C(=O)CSCC(=O)Nc1cccc(C)c1,-2,11,-3,1,44*,8,
Cc1ccc(C(=O)O/N=C(\N)c2nonc2N)cc1,5,2,-2,-1,-2,nt,
CCc1ccc(S(=O)(=O)N2CCN(C(=O)c3cccnc3)CC2)cc1,0,3,-3,3,0,nt,
Cc1cccn2c(CN3CCNC(=O)CC3)c(C(=O)N(C)CCc3ccccc3)nc12,0,5,4,-9,6,nt,
COc1cc(NCCCCCCCN)c2ncccc2c1,-3,3,27*,-3,46*,60*,
Cc1ccc(C)c(S(=O)(=O)Nc2ccc(O)c3ccccc23)c1,-1,21,-5,-4,53*,0,
Cc1nn(-c2ccccc2)c(Cl)c1CN(C(=O)CCl)c1ccc(Cl)cc1,2,4,14,-4,82*,93*,GSTO1 ABPP inh=88*
Cc1cccc(CCNCc2c(C(=O)O)c(C)n(-c3ccccc3)c2C)c1,-2,11,-5,2,-2,nt,
CC1(C)Cc2c(sc(NC(=O)C(=O)N3CCOCC3)c2C(N)=O)CO1,10,-1,-8,1,5,nt,
Cc1ccc(N(Cc2cc3cc(C)ccc3[nH]c2=O)S(=O)(=O)c2ccccc2)cc1,-4,2,-1,-2,7,nt,
Cc1ccc(NC(=O)CN(C)C(=O)CSc2nnc(N)s2)cc1,nt,2,2,5,nt,nt,
CC1(c2ccccc2Cl)NC(=O)N(CC(=O)NCc2ccc3c(c2)OCO3)C1=O (stereo unspecified),-3,-3,-8,0,2,nt,
NC(=O)CN1C(=O)NC2(CCCc3sccc32)C1=O (stereo unspecified),-2,-2,1,9,5,nt,
CCN(CC(=O)Nc1c(F)cccc1F)C(=O)c1ccc(C)c(S(=O)(=O)N2CCCCC2)c1,-1,2,-3,7,2,nt,
CO[C@H]1/C=C/O[C@@]2(C)Oc3c(C)c(O)c4c(O)c(c(C=NN5CCN(C)CC5)c(O)c4c3C2=O)NC(=O)/C(C)=C\C=C\[C@H](C)[C@H](O)[C@@H](C)[C@@H](O)[C@@H](C)[C@H](OC(C)=O)[C@@H]1C,8,18,-1,3,62*,55*,
O=C(Cc1ccccc1)NC1(O)C(=O)c2ccccc2C1=O,3,-4,9,5,72*,75*,
SMILES,Fam108B counter,pPAFAH FP inh,PAD4 FP inh,PME-1 inh,GSTO1 counter,GSTO1 inh conf,others
Brc1cc2c(cc1/C=N/Nc1nc3ccccc3s1)OCO2,7,-3,0,4,-4,nt,
O=C(Cc1cc(=O)[nH][nH]1)N/N=C/c1c(F)cccc1Cl,-1,2,-16,-1,34,nt,
CC(=O)c1cccc(Nc2nc(-c3cccc([N+](=O)[O-])c3)cs2)c1,1,6,3,4,-3,nt,
COc1ccc(OC)c(NC(=O)NC2(C(F)(F)F)Oc3ccccc3O2)c1,1,5,-3,4,56*,7,
COCc1cc(=O)[nH]c(/N=C(\N)Nc2cccc(Cl)c2)n1,2,10,4,-9,4,nt,
CC(/C=C1\SC(=S)N(NS(=O)(=O)c2ccccc2)C1=O)=C\c1ccccc1,3,10,0,0,40*,32,
Oc1ccc(-c2nc(-c3ccc(F)cc3)c(-c3ccncc3)[nH]2)cc1,4,5,-2,-3,-10,nt,
CC(C)(C)NS(=O)(=O)c1ccc2[nH]c3c(c2c1)CCCCC3,-70,13,3,1,15,nt,
Cc1cc2nc(CCl)cc(=O)n2[nH]1,4,-2,3,1,104*,93*,GSTO1 ABPP inh=54
O=c1[nH]c2ccccc2c2oc(CCl)nc12,-1,4,-2,-8,87*,99*,GSTO1 ABPP inh=69
Cc1ccc2c(c1)c1c3n2CCN(C(=O)CCl)C3CCC1 (stereo unspecified),1,1,-1,2,93*,93*,GSTO1 ABPP inh=85*
COc1cc(CNc2ccc(N3CCCC3)cc2)ccc1OCc1ccccc1F,5,21,-12,3,46*,35*,
Cc1ccc(Cn2c(=O)sc3ccccc3c2=O)cc1,-2,2,-6,-1,9,nt,
COc1ccc(N(CC(=O)Nc2cc(C)cc(C)c2)S(=O)(=O)c2ccccc2[N+](=O)[O-])c(OC)c1,-11,2,-17,-12,-19,nt,
O=C(O)CC1S/C(=N/N=C/c2ccc(-c3ccc(Cl)cc3[N+](=O)[O-])o2)NC1=O (stereo unspecified),4,17,-11,0,50*,15,
CCCOc1ccc(N)cc1N,17,26*,49*,13,78*,-14,
CCOC(=O)C1CCCN(C2=C(NS(=O)(=O)c3ccc(Br)cc3)C(=O)c3ccccc3C2=O)C1 (stereo unspecified),6,6,-10,15,43*,11,
COc1cccc(CN(C)C(=O)C2CC(=O)N(c3ccc4c(c3)OCCO4)C2)c1 (stereo unspecified),-1,2,-2,2,6,nt,
COc1ccc(N(C(=O)CCl)C(C(=O)NCCc2ccccc2)c2cccs2)cc1Cl (stereo unspecified),-3,1,10,2,89*,91*,GSTO1 ABPP inh=92*
CCN(CC1CCCO1)C(=O)CCc1nnc(CCc2ccccc2OC)o1 (stereo unspecified),-3,6,-1,2,2,nt,
COC(=O)c1cccc(-c2ccc(C(c3c(C)[nH][nH]c3=O)c3c(C)[nH][nH]c3=O)o2)c1,-1,1,8,-1,59*,54*,
